PubChem BioAssay (EPA / NIEHS)
The source made the active and inactive calls. How the source made its calls: active means hit-call score of the fitted dose curve at least 0.9, where 1 is the maximum; inactive means score below 0.9.

Assay: ATG_Oct_MLP_CIS: Attagene CIS-FACTORIAL HepG2 Assay for human Octamer-Binding Transcription Factor (Oct) (AID 2282993)
Settings: HepG2 Attagene cis-factorial Oct reporter, mRNA; actives raise or lower the signal
Outline: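 Multiplexed cis-reporter assay in human liver HepG2 cells, 24 h incubation. Reporter RNA amplified and labelled, then resolved by capillary electrophoresis; DMSO serves as negative control and baseline.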

SMILES	AC50	outcome
CC(C)(C)c1cc([N+](=O)[O-])cc(C(C)(C)C)c1O	19.8 µM (active)	
Oc1c(Cl)cc(Cl)cc1Cl		inactive
[Cl][Sn]([c]1ccccc1)([c]1ccccc1)[c]1ccccc1	0.25 µM (active)	
CC1(C)[C@H](C(=O)O[C@H](C#N)c2cccc(Oc3ccccc3)c2)[C@@H]1/C=C(\Cl)C(F)(F)F		inactive
Cc1ccc(OP(=O)(Oc2ccc(C)cc2C)Oc2ccc(C)cc2C)c(C)c1		inactive
O=[N+]([O-])c1cccc2ccccc12		inactive
Cc1ccc2nc3sc(=O)sc3nc2c1	6.95 µM (active)	
c1ccc(-c2cccc(-c3ccccc3)c2)cc1		inactive
CCC(C)(C#N)N=NC(C)(C#N)CC (stereo unspecified)		inactive
CCN(CC)C(=O)C(Cl)=C(C)OP(=O)(OC)OC		inactive
CCOP(=O)(OCC)OC(=CCl)c1ccc(Cl)cc1Cl		inactive
Cc1cccc(OP(=O)(Oc2cccc(C)c2)Oc2cccc(C)c2)c1		inactive
OCCCCO		inactive
Cc1ccccc1OP(=O)(Oc1ccccc1)Oc1ccccc1		inactive
COCC(=O)N(c1c(C)cccc1C)[C@H](C)C(=O)OC		inactive
CCCCOC(=O)COC(=O)c1ccccc1C(=O)OCCCC		inactive
